PubChem BioAssay AID1159580 (chemical genetic matrix, 2015)
Hit rate of the full screen: of about 5,500 compounds, about 2,000 (36%) were called active. Inconclusive results (about 18%) are left out. Rule as the data show it: active = normalized growth mostly below about 0.91 (no sharp cut-off); inconclusive = no clear call, values can overlap the other calls; inactive = mostly above about 0.92. This is one part of the list.

Test: chemical genetic growth profiling, strain panel (AID 1159580);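 also: tested at 20 µM; growth read once vehicle control cultures reached saturation at 30 °C; 1 = growth at the plate median or of vehicle wells; lower values mean less growth of the strain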
Conditions: S. cerevisiae deletion strains, growth OD

Measured: normalized growth

CC(=O)O[C@]1(C(C)=O)CCC2C3C=C(Cl)C4=CC(=O)[C@@H]5C[C@@H]5[C@]4(C)C3CC[C@@]21C (some centres undefined)
inactive: locus YAL021C, strain ccr4, stronger effect = lower value 1.06 | locus YAL026C, strain drs2, stronger effect = lower value 1.02 | locus YAL030W, strain snc1, stronger effect = lower value 1.01 | locus YBL061C, strain skt5, stronger effect = lower value 1.01 | locus YBR009C, strain hhf1, stronger effect = lower value 0.973 | locus YBR023C, strain chs3, stronger effect = lower value 1 | locus YBR171W, strain sec66, stronger effect = lower value 1.02 | locus YBR231C, strain swc5, stronger effect = lower value 1.03 | locus YBR279W, strain paf1, stronger effect = lower value 0.997 | locus YCL011C, strain gbp2, stronger effect = lower value 0.99 | locus YCL016C, strain dcc1, stronger effect = lower value 0.992 | locus YCL061C, strain MRC1, stronger effect = lower value 1.02 | locus YCL069W, strain vba3, stronger effect = lower value 1.01 | locus YCR088W, strain abp1, stronger effect = lower value 1.01 | locus YDL005C, strain med2, stronger effect = lower value 1 | locus YDL040C, strain nat1, stronger effect = lower value 1.01 | locus YDR001C, strain nth1, stronger effect = lower value 1.01 | locus YDR069C, strain doa4, stronger effect = lower value 1.04 | locus YDR137W, strain rgp1, stronger effect = lower value 0.968 | locus YDR159W, strain sac3, stronger effect = lower value 0.946 | locus YDR195W, strain ref2 1.05 | locus YDR297W, strain sur2, stronger effect = lower value 1.02 | locus YDR334W, strain swr1, stronger effect = lower value 1 | locus YDR335W, strain msn5, stronger effect = lower value 1.01 | locus YDR392W, strain spt3, stronger effect = lower value 0.861 | locus YEL003W, strain gim4, stronger effect = lower value 1.02 | locus YEL037C, strain rad23, stronger effect = lower value 1.02 | locus YEL061C, strain CIN8 (second series), stronger effect = lower value 1.01 | locus YER015W, strain faa2, stronger effect = lower value 1 | locus YER016W, strain bim1, stronger effect = lower value 1.01 | locus YER111C, strain swi4, stronger effect = lower value 1.02 | locus YER155C, strain BEM2 (second series), stronger effect = lower value 1.05 | locus YFR010W, strain ubp6, stronger effect = lower value 1.03 | locus YGL167C, strain pmr1, stronger effect = lower value 1.03 | locus YGL173C, strain kem1, stronger effect = lower value 1.02 | locus YGL227W, strain vid30, stronger effect = lower value 0.997 | locus YGL240W, strain doc1, stronger effect = lower value 1.02 | locus YGL253W, strain hxk2, stronger effect = lower value 0.973 | locus YHR013C, strain ard1, stronger effect = lower value 1.03 | locus YHR027C, strain rpn1, stronger effect = lower value 1.01 | locus YHR030C, strain SLT2, stronger effect = lower value 1.03 | locus YHR079C, strain IRE1, stronger effect = lower value 1.02 | locus YHR142W, strain chs7, stronger effect = lower value 0.988 | locus YJL092W, strain hpr5, stronger effect = lower value 1.02 | locus YJL095W, strain BCK1 (second series), stronger effect = lower value 1.02 | locus YJL095W, strain BCK1, stronger effect = lower value 1.02 | locus YJL115W, strain asf1, stronger effect = lower value 1.01 | locus YJL129C, strain trk1, stronger effect = lower value 1.01 | locus YJL154C, strain vps35, stronger effect = lower value 1.01 | locus YJL164C, strain tpk1, stronger effect = lower value 0.992 | locus YJL166W, strain qcr8, stronger effect = lower value 1.02 | locus YJR066W, strain TOR1, stronger effect = lower value 0.997 | locus YKL160W, strain elf1, stronger effect = lower value 1.01 | locus YKR026C, strain gcn3, stronger effect = lower value 1.01 | locus YKR091W, strain srl3, stronger effect = lower value 1.01 | locus YLL001W, strain dnm1, stronger effect = lower value 1.02 | locus YLL026W, stronger effect = lower value 1.01 | locus YLL041C, strain sdh2, stronger effect = lower value 1.01 | locus YLR027C, strain aat2, stronger effect = lower value 1.02 | locus YLR113W, strain HOG1, stronger effect = lower value 1.03 | locus YLR221C, strain rsa3, stronger effect = lower value 0.982 | locus YLR258W, strain gsy2, stronger effect = lower value 1.01 | locus YLR262C, strain YPT6 (second series), stronger effect = lower value 0.977 | locus YLR320W, strain mms22, stronger effect = lower value 0.979 | locus YLR342W, strain FKS1, stronger effect = lower value 1.01 | locus YLR357W, strain rsc2, stronger effect = lower value 0.999 | locus YLR370C, strain arc18, stronger effect = lower value 1.02 | locus YLR384C, strain iki3, stronger effect = lower value 1.01 | locus YML120C, strain ndi1, stronger effect = lower value 1.02 | locus YMR058W, strain fet3, stronger effect = lower value 1.02 | locus YMR125W, strain sto1, stronger effect = lower value 1.02 | locus YMR129W, stronger effect = lower value 1.01 | locus YMR205C, strain PFK2, stronger effect = lower value 0.991 | locus YMR231W, strain pep5, stronger effect = lower value 1.01 | locus YNL071W, strain lat1, stronger effect = lower value 0.963 | locus YNL183C, strain NPR1, stronger effect = lower value 0.986 | locus YNL209W, strain ssb2, stronger effect = lower value 0.999 | locus YNL248C, strain rpa49, stronger effect = lower value 1.01 | locus YNL322C, strain KRE1 (second series), stronger effect = lower value 1.01 | locus YNR049C, strain mso1, stronger effect = lower value 1 | locus YOR001W, strain rrp6, stronger effect = lower value 1.03 | locus YOR070C, strain gyp1, stronger effect = lower value 1 | locus YOR080W, strain dia2, stronger effect = lower value 1.02 | locus YOR083W, strain WHI5, stronger effect = lower value 0.983 | locus YOR106W, strain vam3, stronger effect = lower value 1.01 | locus YOR231W, strain MKK1, stronger effect = lower value 1.02 | locus YOR265W, strain rbl2, stronger effect = lower value 1.02 | locus YOR270C, strain vph1, stronger effect = lower value 0.954 | locus YOR290C, strain snf2, stronger effect = lower value 0.995 | locus YPL051W, strain arl3, stronger effect = lower value 1.01 | locus YPL078C, strain atp4, stronger effect = lower value 1.01 | locus YPL106C, strain sse1, stronger effect = lower value 1.04 | locus YPL240C, strain hsp82, stronger effect = lower value 1.02 | locus YPL256C, strain CLN2, stronger effect = lower value 1.03
